Measurements taken from PubChem BioAssay (NCI).
Compounds without any hit were thinned out: in the full panel of roughly 79,000, 15% have a hit. Unmarked numbers belong to inactive results. Activity calls are given as the source filed them. Rule as the data show it: active = growth inhibition above about 70%; inactive = the rest.

Assay: NCI Yeast Anticancer Drug Screen. Data for the sgs1 mgt1 strain (AID 161);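 also: 0% = growth of cultures given vehicle only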
Conditions: S. cerevisiae sgs1 mgt1 strain, at 50.0 µM (retest, dose inferred, filed as 5.0), stronger effect = higher value
Procedure, shortened: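 Yeast cells carrying a defined DNA-repair defect were exposed to test compounds. Growth inhibition was measured relative to vehicle-treated controls.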

SMILES | growth inhibition
Clc1cc2n[nH]nc2c(Cl)c1Cl | 83% (active)
NSc1ccc(N)s1 | 13%
O=C1C2=C(CCCC2)C(=O)C(Cl)C1Cl (centres undefined) | 99% (active)
O=C(COc1ccc2ccccc2c1)NC1c2ccccc2Oc2ccccc21 | 97% (active)
COc1ccc(-c2cc(-c3ccco3)c(C#N)c(=S)n2C2OC(CO)C(O)C(O)C2O)cc1 (centres undefined) | -3%
Clc1cccc(Cl)c1C(Nc1nncs1)Nc1nncs1 | 55%
COC([C@@H](OC(=O)c1ccccc1)[C@H](OC(=O)c1ccccc1)C(O)COC(=O)c1ccccc1)n1cc(C)c(=O)[nH]c1=O (some centres undefined) | 33%
C1=C(c2c(-c3ccccc3)[nH]c3ccccc23)Cc2ccccc21 | 54%
CC12C(=O)OC(=O)C1C1c3ccccc3C2c2ccccc21 (centres undefined) | 90% (active)
O=C(N/C(=C\c1ccc(/C=C(\NC(=O)c2ccccc2)c2nc3ccccc3s2)cc1)c1nc2ccccc2s1)c1ccccc1 | 42%
COS(=O)c1cc(Cl)cc(Cl)c1OC(=O)CSSCC(=O)Oc1c(Cl)cc(Cl)cc1S(=O)OC (centres undefined) | 99% (active)
COc1cc2c3c(c4ccc(OC)c(OC)c4c2cc1OC)CN1CCC[C@@H]1C3 | 96% (active)
N#CSC#CCCC#CSC#N | 100% (active)
Nc1nc(-c2ccc(Cl)cc2)c(N=Nc2ccc(Br)cc2)s1 | 94% (active)
CC(=O)C(C(C)=O)C1C=CC=CC=C1 | 90% (active)
CCCCN(C(=O)c1ccccc1)C1CCC(=O)c2[nH]c3ccccc3c21 (centres undefined) | 20%
S=C(Nc1ccc(Cl)c(Cl)c1)N1c2ccccc2-n2cccc2C1c1cccnc1 (centres undefined) | 94% (active)
O=C1CCC(Cc2ccc(C(F)(F)F)cc2)C(=O)N1 (centres undefined) | 92% (active)
Oc1cc(O)c2c(c1)OC(c1ccc(O)c(O)c1)C(OC1(c3cc(O)c(O)c(O)c3)Oc3cc(O)cc(O)c3C(O)C1O)C2 (centres undefined) | 6%
Cc1cccc(N=Nc2ccc(O)cc2)c1 | 98% (active)

SMILES | growth inhibition
Cc1c2c(c(C)c3c4c(oc13)CCCC4)C=NCC2 | 36%
CCOC(=O)C(=CCC1NCCc2c1[nH]c1ccccc21)C(=O)OCC (centres undefined) | 63%
CCOC(=O)C1=C(c2ccccc2)SC(c2ccccc2)N(C(C)C)C1=O (centres undefined) | 81% (active)
CN(C)CCCNc1cc(/C=C/c2ccc([N+](=O)[O-])cc2)nc2ccccc12 | 60%
CC(CN(C)C)C(=O)c1cn(C)c2ccccc12 (centres undefined) | 3%
Nc1ccccc1/C=C/c1c[nH]c2ccccc12 | 98% (active)
Cc1c(CNc2ccc(Cl)c(Cl)c2Cl)cnc2nc(N)nc(N)c12 | 52%
O=C(c1cccs1)N(C(=S)N1CCN(c2ccccn2)CC1)c1ccccc1 | 1%
COc1ccccc1/C=C1\NC(=S)N(/C=C2\C(=O)Oc3ccccc3C2=O)C1=O | 38%
Cc1cc(O)c(C)c(C)c1N=Nc1ccccc1 | -38%
O=S1CCS(=O)C1c1ccccc1 (centres undefined) | 33%
Cc1ccc2nc(-c3ccc(N)cc3)sc2c1 | 7%
CC1OC(OC2C(Oc3c(-c4ccc(O)c(O)c4O)oc4cc(O)ccc4c3=O)OC(CO)C(O)C2O)C(O)C(O)C1O (centres undefined) | 1%
O=C(OCc1ccccc1CN1CCOCC1)c1cccc(Br)c1 | 82% (active)
C=CCOCC(C)OC(=O)C(C)C (centres undefined) | -63%
CC(C)(C)OC(=O)N[C@H]1CC2(C=C(Cl)C(=O)C(Cl)=C2)OC1=O | 90% (active)
CC(Nc1ccc(Cl)c(Cl)c1)c1ccncc1 (centres undefined) | 98% (active)
COc1ccccc1/C=C(\NC(=O)c1ccccc1)c1nc2ccccc2[nH]1 | 99% (active)
CCCCCCC(O)(CCCCCC)CCCCCC | -31%
